What all share (test): NCI-60 one-dose screen, 48 h (100 = growth as untreated, 0 = no growth, -100 = all killed)
One experiment deals with NCI-H226 lung. Conditions: 10 µM.
Another experiment concerns NCI-H322M lung. Conditions: 10 µM.
A further experiment relates to HOP-62 NSCLC. The settings on record: 10 µM.
The test system of another experiment is NCI-H460 lung. Conditions: 10 µM.
In a further experiment the test system is A549/ATCC NSCLC. The settings on record: 10 µM.
Another experiment relates to DU-145 prostate. The settings on record: 10 µM.
Another experiment deals with SF-268 CNS. Conditions: 10 µM.
Another experiment relates to SF-295 CNS. Conditions: 10 µM.
The next experiment has as its system SF-539 CNS. The settings on record: 10 µM.
Another experiment relates to M14 melanoma. The settings on record: 10 µM.
The subject of the next experiment is HCT-15 colon. Conditions: 10 µM.
A further experiment concerns HT29 colon. Conditions: 10 µM.
Another experiment relates to SNB-75 CNS. Conditions: 10 µM.
Another experiment deals with SNB-19 CNS. Conditions: 10 µM.
The next experiment concerns U251 CNS. The settings on record: 10 µM.
For a further experiment, the system named is PC-3 prostate. The settings on record: 10 µM.
The subject of another experiment is SK-MEL-5 melanoma. Conditions: 10 µM.
For the next experiment, the system named is UACC-62 melanoma. The settings on record: 10 µM.
The subject of a further experiment is SK-MEL-28 melanoma. The settings on record: 10 µM.
For a further experiment, the system named is HL-60(TB) leukemia. The settings on record: 10 µM unless noted.

This is part of a sample that, as a whole, favours compounds with a hit. Of some 83,000 tested, about 20% had one in any assay.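 Interpretation: 100, growth as untreated; towards 0, rising growth inhibition; 0, no net growth; 0 to -100, cell death. Compounds scoring below 10 were considered active.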 Values without a mark were called inactive. Activity calls are given as the source filed them.

`CC[C@]12C=CCN3CC[C@@]4(c5ccc(OC)cc5N(C)[C@H]4[C@@](O)(C(=O)OC)[C@@H]1OC(=O)CCC[P+](c1ccc(F)cc1)(c1ccc(F)cc1)c1ccc(F)cc1)[C@@H]32`: the growth in the experiment with NCI-H226 lung was 46.9%; in the experiment with NCI-H322M lung, 65.2%; in the experiment with HOP-62 NSCLC, 64%; in the experiment on NCI-H460 lung it was 30.9%; in the experiment on A549/ATCC NSCLC, 54.5%; in the experiment with DU-145 prostate it was 47.7%. The growth with SF-268 CNS was 42.3%; in the experiment with SF-295 CNS it was 85%; with SF-539 CNS, 24.2%; with M14 melanoma it was 21.5%; in the experiment with HCT-15 colon, 99.6%; in the experiment on HT29 colon, 15.7%. In addition, the growth in the experiment with SNB-75 CNS was 39.9%; with SNB-19 CNS, 13.8%; in the experiment with U251 CNS, 18.5%; in the experiment on PC-3 prostate it was 16.7%; in the experiment on SK-MEL-5 melanoma, -38.3% (active); in the experiment on UACC-62 melanoma, -59.5% (active). Further, the growth was -24.1% (active) in the experiment with SK-MEL-28 melanoma and -22.9% (active) with HL-60(TB) leukemia.
Take `O=C([Se]C1C=CCCC1)c1ccc(C(=O)[Se]C2C=CCCC2)s1` (centres undefined): the growth in the experiment on NCI-H226 lung was -42.9% (active); with NCI-H322M lung, -28.5% (active); in the experiment with HOP-62 NSCLC, -50.6% (active); in the experiment with NCI-H460 lung it was 4.46% (active); with A549/ATCC NSCLC, -7.22% (active); in the experiment on DU-145 prostate it was -3.45% (active). The growth is 0.795% (active) in the experiment on SF-268 CNS; -44.2% (active) in the experiment on SF-295 CNS; -100% (active) in the experiment on SF-539 CNS; -81.2% (active) in the experiment with M14 melanoma; -25.1% (active) in the experiment with HCT-15 colon; -25.6% (active) in the experiment with HT29 colon. In addition, the growth was -77.6% (active) with SNB-75 CNS; -93.8% (active) with SNB-19 CNS; -88% (active) in the experiment on U251 CNS; -16.5% (active) with PC-3 prostate; -88.8% (active) with SK-MEL-5 melanoma; -89.2% (active) in the experiment with UACC-62 melanoma. In addition, the growth with SK-MEL-28 melanoma was -79.4% (active); in the experiment with HL-60(TB) leukemia, 1.11% (active).
For the compound `CC(C)N=C([Se])NC(=O)c1cccs1`, the growth in the experiment on NCI-H226 lung is 64.6%; in the experiment on NCI-H322M lung, -2.73% (active); with HOP-62 NSCLC, -2.97% (active); in the experiment on NCI-H460 lung, 0.572% (active); with A549/ATCC NSCLC, 17.6%; in the experiment with DU-145 prostate, -14.3% (active). The growth in the experiment with SF-268 CNS was 59.4%; in the experiment with SF-295 CNS it was -14% (active); in the experiment with SF-539 CNS it was -63.3% (active); with M14 melanoma, 8.28% (active); with HCT-15 colon it was 34.9%; in the experiment on HT29 colon, 27.9%. Also, the growth in the experiment on SNB-75 CNS is -28.6% (active); in the experiment on SNB-19 CNS, 4.61% (active); in the experiment on U251 CNS it was 12.2%; in the experiment on PC-3 prostate, 8.44% (active); in the experiment on SK-MEL-5 melanoma, -59.7% (active); in the experiment with UACC-62 melanoma it was 27.5%. Also, the growth in the experiment with SK-MEL-28 melanoma is 60.2%; in the experiment on HL-60(TB) leukemia, 56%.
Turning to `CC1=C(C=O)C2=C(C)C3(CC3)[C@@](C)(O)C(=O)C2=C1`, the growth is 45.9% in the experiment with NCI-H226 lung; 67.2% with NCI-H322M lung; 37.5% in the experiment on HOP-62 NSCLC; 2.24% (active) in the experiment with NCI-H460 lung; 17.8% in the experiment on A549/ATCC NSCLC; 8.41% (active) in the experiment on DU-145 prostate. Also, the growth with SF-268 CNS is 36.2%; in the experiment on SF-295 CNS, 70.5%; in the experiment on SF-539 CNS, -47.8% (active); in the experiment with M14 melanoma, 13.6%; in the experiment on HCT-15 colon it was -29.3% (active); in the experiment on HT29 colon, 15.8%. Besides, the growth with SNB-75 CNS is 16.5%; with SNB-19 CNS, 54.5%; in the experiment on U251 CNS, -43.9% (active); in the experiment with PC-3 prostate, 26.1%; in the experiment on SK-MEL-5 melanoma, -91.5% (active); in the experiment with UACC-62 melanoma, 49.3%. The growth in the experiment on SK-MEL-28 melanoma was 23.3%.
On to `COc1cc2cc(C(=O)N3C[C@@H](CCl)c4c3cc(OC(=O)N3CCN(C(=O)CCC(=O)N5CCN(C)CC5)[C@@H]5CSSC[C@@H]53)c3ccccc43)[nH]c2c(OC)c1OC`, for which the growth is -11.6% (active) with NCI-H226 lung; -7.14% (active) in the experiment with NCI-H322M lung; -55.3% (active) in the experiment on HOP-62 NSCLC; -67.7% (active) in the experiment on NCI-H460 lung; -59.7% (active) with A549/ATCC NSCLC; -4.3% (active) in the experiment on DU-145 prostate. The growth is -28.4% (active) in the experiment with SF-268 CNS; -88.5% (active) in the experiment with SF-295 CNS; -91.8% (active) in the experiment on SF-539 CNS; -81.7% (active) in the experiment on M14 melanoma; -87.4% (active) with HCT-15 colon; -84.3% (active) with HT29 colon. For the same compound, the growth in the experiment with SNB-75 CNS was -90.1% (active); with SNB-19 CNS, -50.2% (active); with U251 CNS, -71.2% (active); with PC-3 prostate it was -10.5% (active); in the experiment with SK-MEL-5 melanoma, -100% (active); in the experiment with UACC-62 melanoma it was -64% (active). Also, the values for the growth with SK-MEL-28 melanoma and in the experiment with HL-60(TB) leukemia were -94.4% (active) and -37.6% (active), respectively.
For `CC[C@@]12CC(C(=O)OC)=C3Nc4cc5c(cc4[C@@]34CCN(C[C@H]3O[C@H]31)[C@@H]24)[C@@H]1[C@H](O5)[C@@H](O)[C@@]2(CC)CC(C(=O)OC)=C3Nc4cc(OC)ccc4[C@@]34CCN1[C@@H]24`, the growth with NCI-H226 lung was -4.56% (active); in the experiment with NCI-H322M lung, 25.1%; with HOP-62 NSCLC, 21.5%; in the experiment on NCI-H460 lung, 15.9%; with A549/ATCC NSCLC, 25.7%; in the experiment with DU-145 prostate, 50.7%. Moreover, the growth is 38.5% in the experiment on SF-268 CNS; 0.382% (active) with SF-295 CNS; 21.7% with SF-539 CNS; 28.7% in the experiment on M14 melanoma; -38.1% (active) in the experiment with HCT-15 colon; 10.7% in the experiment on HT29 colon. Further, the growth is -4.82% (active) in the experiment on SNB-75 CNS; 21.3% in the experiment with SNB-19 CNS; 17.2% with U251 CNS; 22.2% in the experiment on PC-3 prostate; -85.1% (active) with SK-MEL-5 melanoma; 3% (active) in the experiment with UACC-62 melanoma. Besides, the growth is 27.1% in the experiment with SK-MEL-28 melanoma and -17% (active) in the experiment with HL-60(TB) leukemia.
For `C[C@H]1[C@H](OC(=O)CCC(=O)N(CCCc2cn(-c3ccc([N+](=O)[O-])cc3)nn2)CCNc2ccnc3cc(Cl)ccc23)O[C@@H]2OC3(C)CC[C@H]4[C@H](C)CC[C@@H]1[C@@]24OO3`, the growth is 61.6% in the experiment on NCI-H226 lung; 81.5% with NCI-H322M lung; 69.4% with HOP-62 NSCLC; 53.5% with NCI-H460 lung; 52.6% in the experiment on A549/ATCC NSCLC; 53.8% with DU-145 prostate. For the same compound, the growth is 59.5% in the experiment on SF-268 CNS; 46.1% with SF-295 CNS; 38.1% in the experiment on SF-539 CNS; 45.3% with M14 melanoma; 15.8% with HCT-15 colon; -6.33% (active) with HT29 colon. Moreover, the growth in the experiment on SNB-75 CNS is 89.2%; with SNB-19 CNS it was 67%; in the experiment with U251 CNS it was 55.9%; in the experiment with PC-3 prostate it was 41.2%; in the experiment on SK-MEL-5 melanoma it was 17.8%; in the experiment on UACC-62 melanoma, 39%. In addition, the growth in the experiment on SK-MEL-28 melanoma was 50.7%; with HL-60(TB) leukemia it was -24.2% (active).
